# Source: the supplement of paper PMC11732987, “Enantioselective OTUD7B fragment discovery through chemoproteomics screening and high-throughput optimisation” (Communications Chemistry, 2025)
# A number with no mark means an inactive call.
# Legend:
# Assay in all cases: log2 ratio of Biotin-Ahx-Ub-VS probe labelling (fragment/DMSO); higher = less target engagement (more negative = stronger competition), active = hit call of the paper (q ≤ 0.05, log2 ratio ≤ -1)
# Settings in all cases: compound concentration: 200 uM; treatment time: 3 h
# [1] = target: T1, OTUD6B (UniProt Q8N6M0)
# T1 sequence (whole entry): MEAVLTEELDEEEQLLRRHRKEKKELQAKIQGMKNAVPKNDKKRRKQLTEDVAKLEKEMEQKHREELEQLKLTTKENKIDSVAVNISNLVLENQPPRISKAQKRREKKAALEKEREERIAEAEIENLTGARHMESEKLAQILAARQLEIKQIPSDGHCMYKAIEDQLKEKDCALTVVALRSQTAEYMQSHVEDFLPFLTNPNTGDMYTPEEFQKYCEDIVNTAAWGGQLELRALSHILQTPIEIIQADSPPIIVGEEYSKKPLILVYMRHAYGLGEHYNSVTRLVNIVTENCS
# How it was run: (§1)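 Average log2 ratios of fragment over vehicle were obtained by unpaired t-test from global-median-normalised Spectronaut label-free quantities. Proteins with ≥2 unique peptides were included. HEK293T lysate (495 µg per sample) was treated in triplicate with fragment at 200 µM or vehicle for 3 h, then with Biotin-Ahx-Ub-VS at 0.5 µM final for 1 h, and labelled DUBs were NeutrAvidin-enriched and run by diaPASEF LC-MS/MS.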
# [2] = target: T2, OTUD7B (UniProt Q6GQQ9)
# T2 sequence (whole entry): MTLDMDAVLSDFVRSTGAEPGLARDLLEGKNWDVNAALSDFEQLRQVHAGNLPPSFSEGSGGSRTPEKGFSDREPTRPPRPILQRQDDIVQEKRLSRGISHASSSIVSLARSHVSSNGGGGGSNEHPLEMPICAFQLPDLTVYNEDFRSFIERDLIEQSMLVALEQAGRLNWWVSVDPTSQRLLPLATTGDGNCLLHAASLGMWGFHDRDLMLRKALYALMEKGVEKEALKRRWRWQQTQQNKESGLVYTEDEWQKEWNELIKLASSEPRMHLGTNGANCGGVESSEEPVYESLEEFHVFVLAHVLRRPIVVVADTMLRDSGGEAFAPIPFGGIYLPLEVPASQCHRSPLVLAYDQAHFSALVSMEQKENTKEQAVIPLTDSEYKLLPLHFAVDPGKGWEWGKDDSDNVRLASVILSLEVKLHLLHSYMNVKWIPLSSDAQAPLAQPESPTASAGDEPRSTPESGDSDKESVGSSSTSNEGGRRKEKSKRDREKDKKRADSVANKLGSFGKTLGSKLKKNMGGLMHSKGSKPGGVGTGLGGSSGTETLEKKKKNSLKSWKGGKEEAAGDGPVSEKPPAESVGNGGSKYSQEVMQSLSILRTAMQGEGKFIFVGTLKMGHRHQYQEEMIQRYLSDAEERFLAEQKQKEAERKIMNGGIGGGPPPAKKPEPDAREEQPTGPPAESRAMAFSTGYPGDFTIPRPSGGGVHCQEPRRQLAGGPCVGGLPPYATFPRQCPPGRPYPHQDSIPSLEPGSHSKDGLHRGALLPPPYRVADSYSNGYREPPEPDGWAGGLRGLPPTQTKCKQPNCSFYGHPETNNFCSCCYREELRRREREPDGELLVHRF
# How it was run: as §1
# [3] = target: PRPF8 (UniProt Q6P2Q9)
# How it was run: as §1
# [4] = target: T3, PSMD7 (UniProt P51665)
# T3 sequence (whole entry): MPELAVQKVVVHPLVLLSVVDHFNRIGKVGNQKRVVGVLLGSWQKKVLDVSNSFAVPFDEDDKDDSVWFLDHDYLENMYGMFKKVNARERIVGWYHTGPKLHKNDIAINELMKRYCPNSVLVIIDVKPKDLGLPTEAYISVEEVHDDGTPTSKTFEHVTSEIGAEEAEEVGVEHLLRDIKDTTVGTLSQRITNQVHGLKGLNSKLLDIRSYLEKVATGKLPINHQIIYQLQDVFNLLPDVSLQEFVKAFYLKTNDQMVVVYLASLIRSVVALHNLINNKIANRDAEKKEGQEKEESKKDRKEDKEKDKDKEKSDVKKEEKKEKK
# How it was run: as §1
# [5] = target: UCHL1 (UniProt P09936)
# UCHL1, sequence (P09936 whole entry, looked up): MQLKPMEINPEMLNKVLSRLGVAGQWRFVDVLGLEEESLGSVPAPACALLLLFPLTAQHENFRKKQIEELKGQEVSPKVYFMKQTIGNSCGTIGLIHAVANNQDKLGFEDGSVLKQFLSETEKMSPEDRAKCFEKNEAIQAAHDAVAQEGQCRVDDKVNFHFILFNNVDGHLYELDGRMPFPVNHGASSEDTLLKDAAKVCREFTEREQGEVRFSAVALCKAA
# How it was run: as §1
# [6] = target: T4, UCHL3 (UniProt P15374)
# T4 sequence (whole entry): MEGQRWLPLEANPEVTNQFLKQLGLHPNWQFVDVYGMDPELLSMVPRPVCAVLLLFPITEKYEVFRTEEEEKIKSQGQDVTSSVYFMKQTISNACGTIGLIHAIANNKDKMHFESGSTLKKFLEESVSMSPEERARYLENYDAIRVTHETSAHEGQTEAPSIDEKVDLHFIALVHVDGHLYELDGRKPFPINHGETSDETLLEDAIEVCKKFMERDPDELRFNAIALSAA
# How it was run: as §1
# [7] = target: T5, UCHL5 (UniProt Q9Y5K5)
# T5 sequence (whole entry): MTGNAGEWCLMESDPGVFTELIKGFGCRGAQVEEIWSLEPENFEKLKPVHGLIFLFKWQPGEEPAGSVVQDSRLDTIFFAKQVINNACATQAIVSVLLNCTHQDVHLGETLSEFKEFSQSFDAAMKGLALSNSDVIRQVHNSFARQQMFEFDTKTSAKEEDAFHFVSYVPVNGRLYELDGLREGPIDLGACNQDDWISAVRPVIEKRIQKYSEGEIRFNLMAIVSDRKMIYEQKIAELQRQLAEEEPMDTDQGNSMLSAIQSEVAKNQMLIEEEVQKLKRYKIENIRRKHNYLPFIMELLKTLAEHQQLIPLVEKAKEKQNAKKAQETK
# How it was run: as §1
# [8] = target: USP10 (UniProt Q14694)
# USP10, sequence (Q14694 whole entry): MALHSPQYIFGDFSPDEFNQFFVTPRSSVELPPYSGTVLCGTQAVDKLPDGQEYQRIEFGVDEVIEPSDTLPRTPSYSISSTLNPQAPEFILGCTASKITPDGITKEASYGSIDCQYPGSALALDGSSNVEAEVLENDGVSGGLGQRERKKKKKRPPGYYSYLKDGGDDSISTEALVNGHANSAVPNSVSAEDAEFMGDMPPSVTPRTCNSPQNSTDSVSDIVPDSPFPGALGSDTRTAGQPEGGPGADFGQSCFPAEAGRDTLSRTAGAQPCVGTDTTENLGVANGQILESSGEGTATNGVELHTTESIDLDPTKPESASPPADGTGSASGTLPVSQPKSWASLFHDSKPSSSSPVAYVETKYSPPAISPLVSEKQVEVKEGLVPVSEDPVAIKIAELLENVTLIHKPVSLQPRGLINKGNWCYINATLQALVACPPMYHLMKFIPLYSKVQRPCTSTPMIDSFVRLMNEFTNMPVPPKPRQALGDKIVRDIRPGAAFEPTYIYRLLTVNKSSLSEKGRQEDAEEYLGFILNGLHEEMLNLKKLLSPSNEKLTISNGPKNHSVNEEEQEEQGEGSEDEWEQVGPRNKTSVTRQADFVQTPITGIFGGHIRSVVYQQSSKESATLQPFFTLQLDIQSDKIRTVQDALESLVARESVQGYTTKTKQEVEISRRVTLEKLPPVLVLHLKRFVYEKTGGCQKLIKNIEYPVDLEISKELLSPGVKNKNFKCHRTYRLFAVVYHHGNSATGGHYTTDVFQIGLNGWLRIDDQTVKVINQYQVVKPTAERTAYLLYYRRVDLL
# How it was run: as §1
# [9] = target: T6, USP15 (UniProt Q9Y4E8)
# T6 sequence (whole entry): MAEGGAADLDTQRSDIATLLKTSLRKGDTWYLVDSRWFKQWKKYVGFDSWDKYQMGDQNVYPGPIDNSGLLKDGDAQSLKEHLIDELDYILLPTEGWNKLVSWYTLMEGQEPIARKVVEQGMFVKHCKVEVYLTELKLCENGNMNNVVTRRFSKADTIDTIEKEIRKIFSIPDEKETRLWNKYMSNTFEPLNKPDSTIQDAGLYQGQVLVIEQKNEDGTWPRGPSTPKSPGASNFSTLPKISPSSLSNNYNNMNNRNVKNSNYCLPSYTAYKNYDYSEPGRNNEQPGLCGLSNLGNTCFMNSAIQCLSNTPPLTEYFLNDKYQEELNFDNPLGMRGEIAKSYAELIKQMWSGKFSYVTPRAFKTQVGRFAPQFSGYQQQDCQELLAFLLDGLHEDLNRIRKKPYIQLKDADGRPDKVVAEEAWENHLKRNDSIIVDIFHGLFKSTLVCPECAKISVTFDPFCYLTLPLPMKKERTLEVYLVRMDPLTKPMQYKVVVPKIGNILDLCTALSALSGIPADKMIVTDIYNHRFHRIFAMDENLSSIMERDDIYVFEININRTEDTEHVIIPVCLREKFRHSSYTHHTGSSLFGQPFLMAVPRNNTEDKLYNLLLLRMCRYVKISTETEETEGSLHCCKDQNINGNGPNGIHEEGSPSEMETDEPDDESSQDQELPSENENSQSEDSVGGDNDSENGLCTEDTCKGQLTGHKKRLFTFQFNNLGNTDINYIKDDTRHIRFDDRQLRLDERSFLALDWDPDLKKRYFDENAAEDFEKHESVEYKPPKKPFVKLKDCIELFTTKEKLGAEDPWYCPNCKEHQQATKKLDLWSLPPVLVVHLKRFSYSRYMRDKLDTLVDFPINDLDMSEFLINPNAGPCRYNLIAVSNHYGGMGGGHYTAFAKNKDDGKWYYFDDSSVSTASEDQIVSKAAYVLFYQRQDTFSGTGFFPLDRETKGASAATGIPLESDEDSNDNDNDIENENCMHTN
# How it was run: as §1
# [10] = target: USP16 (UniProt Q9Y5T5)
# USP16, sequence (Q9Y5T5 whole entry, looked up): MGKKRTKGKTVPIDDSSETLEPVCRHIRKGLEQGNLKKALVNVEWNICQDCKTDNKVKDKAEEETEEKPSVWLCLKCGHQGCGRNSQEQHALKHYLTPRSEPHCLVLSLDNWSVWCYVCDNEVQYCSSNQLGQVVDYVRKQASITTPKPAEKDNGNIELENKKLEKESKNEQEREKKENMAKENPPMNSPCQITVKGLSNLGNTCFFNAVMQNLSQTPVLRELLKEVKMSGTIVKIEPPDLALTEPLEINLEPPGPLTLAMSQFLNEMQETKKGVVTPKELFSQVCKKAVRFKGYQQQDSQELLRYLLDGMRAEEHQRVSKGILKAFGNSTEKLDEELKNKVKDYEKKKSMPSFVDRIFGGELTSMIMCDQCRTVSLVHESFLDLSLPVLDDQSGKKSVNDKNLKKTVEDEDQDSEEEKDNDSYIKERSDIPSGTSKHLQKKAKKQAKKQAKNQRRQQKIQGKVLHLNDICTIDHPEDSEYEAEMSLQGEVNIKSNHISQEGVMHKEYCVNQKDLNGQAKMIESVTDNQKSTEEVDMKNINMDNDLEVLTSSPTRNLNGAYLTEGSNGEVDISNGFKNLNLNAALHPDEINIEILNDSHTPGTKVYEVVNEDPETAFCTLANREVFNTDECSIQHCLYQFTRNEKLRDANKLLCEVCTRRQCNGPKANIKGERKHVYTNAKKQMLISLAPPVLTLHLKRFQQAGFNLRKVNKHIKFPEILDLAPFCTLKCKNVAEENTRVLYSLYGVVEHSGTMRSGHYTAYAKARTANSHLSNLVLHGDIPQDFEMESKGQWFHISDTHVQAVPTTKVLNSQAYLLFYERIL
# How it was run: as §1
smiles,measurement,setting,value
O=C(CCl)N1CCC(C(=O)N2CCCC2)CC1,log2 ratio of Biotin-Ahx-Ub-VS probe labelling,[1],-0.427
same,log2 ratio of Biotin-Ahx-Ub-VS probe labelling,[2],-0.121
same,log2 ratio of Biotin-Ahx-Ub-VS probe labelling,[3],0.0985
same,log2 ratio of Biotin-Ahx-Ub-VS probe labelling,[4],0.0529
same,log2 ratio of Biotin-Ahx-Ub-VS probe labelling,[5],-1.3 (active)
same,log2 ratio of Biotin-Ahx-Ub-VS probe labelling,[6],0.284
same,log2 ratio of Biotin-Ahx-Ub-VS probe labelling,[7],0.037
same,log2 ratio of Biotin-Ahx-Ub-VS probe labelling,[8],-0.257
same,log2 ratio of Biotin-Ahx-Ub-VS probe labelling,[9],-0.395
same,log2 ratio of Biotin-Ahx-Ub-VS probe labelling,[10],-0.362
